tim23-1 inh – growth inhibitors of tim23-1 mutant yeast, primary screen, luminescence, uHTS; AID 463212, 2010; S. cerevisiae tim23-1 growth, BacTiter-Glo luminescence, 24 h; 1.3% of 330,000 active; inhibition, % at 20 µM;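 active means growth inhibition of the mutant yeast at or above 50%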;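 further: temperature-sensitive mutant grown at 25 °C; plate controls were DMSO-treated mutant yeast for no effect and medium wells lacking yeast for full effect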
PfHsp90 yeast 2 – growth inhibition of PfHsp90-expressing yeast, primary screen, antimalarial PfHsp90 inhibitor project, S. cerevisiae, BacTiter-Glo luminescence, single point, set 2; BacTiter-Glo ATP, 48 h; yeast lacking PDR1 and PDR3 efflux regulators; AID 504621, 2011; inhibition, % at 9.4 µM; 0.32% of 310,000 active;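 active means every replicate shows inhibition above about 80%, whatever the replicate mean, limit read from the data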;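 further: 0% = DMSO neutral controls and 100% = 20 µM radicicol positive controls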
Rce1 inhib – yeast Rce1p protease inhibitors, primary screen, biochemical, fluorescence, cell-free homogeneous; CAAX prenyl protease 2 (Saccharomyces cerevisiae (strain ATCC 204508 / S288c)), Q03530; yeast membranes, quenched prenylated peptide cleavage fluorescence; calls only; 0.27% of 290,000 active; AID 2563, 2010;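 active means fall in fluorescence gain of 50% or more versus controls, with final raw signal at or below 3038400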;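 further: plate controls were neutral control wells for no effect and wells lacking membranes for full effect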
Target sequence (Q03530 whole entry, looked up): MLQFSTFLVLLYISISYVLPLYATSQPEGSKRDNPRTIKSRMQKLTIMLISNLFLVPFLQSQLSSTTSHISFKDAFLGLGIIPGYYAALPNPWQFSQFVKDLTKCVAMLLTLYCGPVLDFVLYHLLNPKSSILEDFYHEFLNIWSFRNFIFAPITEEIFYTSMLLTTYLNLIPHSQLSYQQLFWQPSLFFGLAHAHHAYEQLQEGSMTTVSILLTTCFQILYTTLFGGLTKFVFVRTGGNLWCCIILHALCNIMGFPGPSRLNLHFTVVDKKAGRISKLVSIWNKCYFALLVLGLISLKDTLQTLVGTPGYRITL
tim10-1 inh – growth inhibitors of tim10-1 mutant yeast, primary screen, luminescence, uHTS; S. cerevisiae tim10-1 ts strain growth, BacTiter-Glo, 24 h; inhibition, % at 20 µM; 2.2% of 330,000 active; AID 463190, 2010;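 active means inhibition of at least 40%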;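 further: mutant grown at 25 °C; 0% = DMSO wells with yeast and 100% = wells holding no yeast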
TIM10 inh – growth inhibitors of isogenic TIM10 control yeast, primary screen, counter-screen for tim10-1 yeast inhibitor project, luminescence, uHTS | S. cerevisiae TIM10 strain growth, BacTiter-Glo luminescence, 24 h | inhibition, % at 10 µM | 1.4% of 330,000 active | AID 463195, 2010;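 active means inhibition of 40% or more at the single tested concentration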;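 further: wild-type TIM10 isogenic control strain grown at permissive 25 °C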
tim23-1 confirm – tim23-1 mutant yeast growth inhibitors, confirmation, luminescence, single concentration | 83% of 4,400 active | AID 463218, 2010 | inhibition, % at 20 µM | S. cerevisiae tim23-1 growth, BacTiter-Glo luminescence, 24 h | shares compounds with tim23-1 inh;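 active means inhibition above about 39% in either of two replicate wells at 20 µM, limit read from the data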;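 further: temperature-sensitive tim23-1 mutant grown at 25 °C; 0% = DMSO wells with yeast and 100% = medium wells without yeast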
Active calls of the source: *. Only some compounds are listed: those with a hit (about 3.7% of all), similar ones and a draw of the others.

Screening CN1CCN(c2nc(-c3ccccc3)nc(-c3ccccc3)c2C#N)CC1 returned tim23-1 inh 25, PfHsp90 yeast 2 14, Rce1 inhib inactive, tim10-1 inh 19 and TIM10 inh 17.
`Cc1ccc2nc(-c3ccc(N)cc3)sc2c1` gave tim23-1 inh 53*, PfHsp90 yeast 2 5, Rce1 inhib inactive, tim10-1 inh 13, TIM10 inh 20 and tim23-1 confirm 58*.
O=C(Nc1cccc2ccccc12)c1ccccc1 was read as tim23-1 inh 13, PfHsp90 yeast 2 -6, Rce1 inhib inactive, tim10-1 inh 21 and TIM10 inh -1.
CC1CCN(CC(=O)Nc2nc(-c3ccccc3)cs2)CC1 was read as tim23-1 inh 30, PfHsp90 yeast 2 17, Rce1 inhib inactive, tim10-1 inh 16 and TIM10 inh 8.
Screening CN(c1ccc(O)cc1)S(=O)(=O)c1ccc2ccccc2c1 returned tim23-1 inh 51*, PfHsp90 yeast 2 -9, Rce1 inhib inactive, tim10-1 inh -13, TIM10 inh 2 and tim23-1 confirm 45*.
CN1CCN(c2ccccc2NC(=O)COc2ccc(Br)cc2)CC1 was read as tim23-1 inh 15, Rce1 inhib inactive, tim10-1 inh 25 and TIM10 inh -4.
O=C(Nc1nc2ccc(S(=O)(=O)N3CCCCC3)cc2s1)C1CCCO1 (stereo not given) was read as tim23-1 inh 53*, PfHsp90 yeast 2 -10, Rce1 inhib inactive, tim10-1 inh 40, TIM10 inh 33 and tim23-1 confirm 47*.
CC(=O)c1ccccc1OC(=O)COc1ccc(Cl)cc1C was read as tim23-1 inh 54*, PfHsp90 yeast 2 -19, Rce1 inhib inactive, tim10-1 inh 21, TIM10 inh 25 and tim23-1 confirm 46*.
For Cc1cc(C)cc(N2C(=O)CC(Sc3ccccc3C(=O)O)C2=O)c1 (stereo not given) the results were tim23-1 inh 23, PfHsp90 yeast 2 -1, Rce1 inhib inactive, tim10-1 inh 29 and TIM10 inh 17.
`Clc1nssc1=Nc1nncs1` gave tim23-1 inh 52*, PfHsp90 yeast 2 5, tim10-1 inh 32, TIM10 inh 8 and tim23-1 confirm 76*.
For NNc1nc(-c2ccccc2)nc2sc3c(c12)CCCC3 the results were tim23-1 inh 42, PfHsp90 yeast 2 -10, Rce1 inhib inactive, tim10-1 inh 28 and TIM10 inh 33.
Screening O=C(/C=C1\NC2(CCCC2)Cc2ccccc21)C(=O)N/N=C/c1ccc(O)c(O)c1 returned tim23-1 inh 19, PfHsp90 yeast 2 -4, Rce1 inhib inactive, tim10-1 inh 7 and TIM10 inh 4.
Screening CC(=O)Nc1ccc(NS(=O)(=O)c2cc(-c3cnc(C4CC4)o3)ccc2C)cc1 returned tim23-1 inh -1, PfHsp90 yeast 2 -6, Rce1 inhib inactive, tim10-1 inh 1 and TIM10 inh 1.
`Cc1ccc(C(C)NC(=S)NC2CCCCC2)cc1C` (stereo not given) gave tim23-1 inh 55*, PfHsp90 yeast 2 14, Rce1 inhib inactive, tim10-1 inh 33, TIM10 inh 32 and tim23-1 confirm 22.
For CCC(C)n1cnc2c(c1=O)c1nc3ccccc3nc1n2Cc1ccc(OC)cc1 (stereo not given) the results were tim23-1 inh 53*, PfHsp90 yeast 2 -38, Rce1 inhib inactive, tim10-1 inh 37, TIM10 inh 35 and tim23-1 confirm 52*.
Screening CC(C)(C)CC(=O)NC(=S)Nc1ccccc1C(F)(F)F returned tim23-1 inh 51*, PfHsp90 yeast 2 -5, Rce1 inhib inactive, tim10-1 inh 34, TIM10 inh 36 and tim23-1 confirm 39.
CC(C)N(C(=O)COc1ccc(Br)cc1Cl)C(C)C was read as tim23-1 inh 29, PfHsp90 yeast 2 -35, Rce1 inhib inactive, tim10-1 inh 7 and TIM10 inh 8.
For O=C(Cn1nc(Cl)nc1Cl)c1ccc2c(c1)OCCO2 the results were tim23-1 inh 55*, PfHsp90 yeast 2 29, Rce1 inhib inactive, tim10-1 inh 26, TIM10 inh 16 and tim23-1 confirm 38.
`Cc1cc(N)n2nc(C)c(-c3ccc(Cl)cc3)c2n1` gave tim23-1 inh 63*, PfHsp90 yeast 2 -7, Rce1 inhib inactive, tim10-1 inh 34, TIM10 inh 39 and tim23-1 confirm 72*.
Cc1cccc(C)c1-n1nnnc1C(C)(C)N1CCN(N=O)CC1 was read as tim23-1 inh 12, PfHsp90 yeast 2 9, Rce1 inhib inactive, tim10-1 inh 8 and TIM10 inh 2.
CCC(C)Sc1ccc([C@H]2N[C@@](CC(C)C)(C(=O)OC)[C@H]3C(=O)N(C)C(=O)[C@@H]23)cc1 (stereo not given in full) was read as tim23-1 inh 33, PfHsp90 yeast 2 25, Rce1 inhib inactive, tim10-1 inh 17 and TIM10 inh 20.
`O=C(Nc1ccc2oc(Cc3ccc(Cl)cc3)nc2c1)c1cccnc1` gave tim23-1 inh 59*, PfHsp90 yeast 2 -17, Rce1 inhib inactive, tim10-1 inh 10, TIM10 inh 17 and tim23-1 confirm 54*.
Screening O=C(CN1C(=O)C(=O)N(Cc2ccco2)C1=O)c1c[nH]c2ccccc12 returned tim23-1 inh 17, PfHsp90 yeast 2 15, Rce1 inhib inactive, tim10-1 inh 21 and TIM10 inh 4.
`Cc1nn(-c2ccc(Cl)c(Cl)c2Cl)c(=O)c2ccccc12` gave tim23-1 inh 54*, Rce1 inhib inactive, tim10-1 inh 40, TIM10 inh 8 and tim23-1 confirm 46*.
Screening COc1ccc(-c2nc(N)nc(C)c2Oc2ccccc2Br)c(O)c1 returned tim23-1 inh 50*, PfHsp90 yeast 2 -35, tim10-1 inh 33, TIM10 inh 1 and tim23-1 confirm 47*.
Screening CCOC(=O)C1CCN(S(=O)(=O)c2c(Cl)ccc3nonc23)CC1 returned tim23-1 inh 65*, PfHsp90 yeast 2 -11, Rce1 inhib inactive, tim10-1 inh 25, TIM10 inh 21 and tim23-1 confirm 60*.
NS(=O)(=O)c1ccc(N2N=C(c3ccccc3)CC2c2cccc(Cl)c2)cc1 (stereo not given) was read as tim23-1 inh 53*, PfHsp90 yeast 2 -34, tim10-1 inh 24, TIM10 inh 17 and tim23-1 confirm 31.

Screening data: PubChem BioAssay, several laboratories
